Each structure is given as a SMILES string. Several values for one entry are separate records, joined by “and”; a condition that tells them apart may be missing. Equal entries are not always repeated. Hit rate of the full screen: of about 290,000 compounds, about 1,800 (0.62%) were called active. No stated cut-off is given here; in the data, active means inhibition above about 50%; inactive means the rest. This excerpt belongs to a sample that is enriched for actives.

A short description of the assay: inhibition of NOD2-driven NF-kB reporter – cell-based, luminescence, uHTS, HEK293 (AID 1566). The settings on record: HEK293 NOD2/NF-kB luciferase reporter, at 4 µM, hits give high values. (A reporter such as luciferase makes a cellular process visible.)
Broadly, the inhibition is the change of the read-out against control, counted positive when it falls. With `O=C(O)CN1C(=O)C2C3CC(C2C1=O)C1C(c2ccc(Cl)cc2)c2sc(=O)[nH]c2SC31` (stereo not drawn), the inhibition is 3.8% (inactive). In the case of `COC(=O)c1ccc2nc(NC(=O)C(C)(C)C)sc2c1`, the inhibition was -3.1% (inactive). To `c1ccc(CNc2ncnc3ccccc23)cc1` belongs 55.3% (active). To `NC(=O)c1cccnc1Nc1ccccc1F` belongs -1.6% (inactive); to `Cc1nc(SCc2ccc(F)cc2)c2oc3ccccc3c2n1`, 11.8% (inactive).

In the case of `CCCc1cc(C(=O)Nc2ccc(C(=O)c3ccc(F)cc3)cc2)n(C)n1`, the inhibition was 18.5% (inactive). In the case of `Cc1nn(-c2ccc(NC(=O)c3ccncc3)cc2)c(C)c1Cl`, the inhibition is 50% (active). As for `COc1cc(CN2CCC(Cc3ccccc3)CC2)cc([N+](=O)[O-])c1O`, the inhibition is -1.9% (inactive). To `COc1ccc(C(=O)Nc2sc3c(c2C(=O)O)CC(C)(C)OC3)cc1` belongs 8.8% (inactive); to `Cc1ccc(NC(=S)N2CCC(NC(=O)c3ccc(C)cc3)CC2)cc1`, -13.6% (inactive); to `COC(=O)c1ccc(NC(=O)c2ccc3nsnc3c2)cc1`, -7.1% (inactive).

As to `CC(=O)N/C(N)=N/c1nc2cc(C)ccc2o1`, the inhibition is -93.3% (inactive). On to `COc1cc(NC(=O)c2cc3ccccc3cc2OC)ccc1NC(=O)c1cccs1`, for which the inhibition is 45.8% (inactive).

As to `Cc1ccc(-c2noc(C3CCCN(C(=O)c4ccc(Cl)cc4)C3)n2)o1` (stereo not drawn), the inhibition is -1.8% (inactive). For the molecule `O=C(N/N=C/c1cccc2ccccc12)c1cc(C2CC2)[nH]n1`, the inhibition was 10.5% (inactive). To `CC(C)c1ccc(NC(=O)c2ccccc2NC(=O)C2CC=CCC2C(=O)O)cc1` (stereo not drawn) belongs -9.6% (inactive); to `CCC(C)c1cc(S(=O)(=O)N2CCOCC2)ccc1OC` (stereo not drawn), -10.6% (inactive). To `Cc1cccc(NC(=O)CCC(=O)Nc2nnc(C(F)(F)F)s2)c1` belongs 8.6% (inactive); to `COc1ccc(NC(=O)c2cccc(OC(=S)N3CCOCC3)c2)cc1`, 18.5% (inactive). `COc1ccc2c(c1)N(C(=O)CN1C(=O)C3CCCCC3C1=O)C(C)(C)C=C2C` (stereo not drawn): the inhibition is -4.7% (inactive). For the molecule `COCC(C)n1c(C)cc(C(=O)COC(=O)CNC(=O)c2ccccc2)c1C` (stereo not drawn), the inhibition is 20.5% (inactive). Consider `Cc1cc(NC(=O)CSc2ccc3nnc(-c4ccc(Cl)cc4)n3n2)no1`, for which the inhibition was 5.8% (inactive).

Regarding `COC(=O)c1ccc(CC(=O)c2ccc(O)cc2O)o1`, the inhibition was 43.8% (inactive). With `COc1ccc(-c2noc(-c3ccoc3C)n2)cc1`, the inhibition was -47.8% (inactive). As for `O=C(NC(Cc1ccc2c(c1)OCO2)C(=O)NC(Cc1ccccc1)C(=O)O)c1ccccc1` (stereo not drawn), the inhibition is 0% (inactive). In the case of `Cc1ccc(NC(=O)Nc2ccc(Cl)cc2)c(Br)c1` it was -38.7% (inactive); in that of `Cc1ccc(NC2CCCN(C(=O)CCn3nccc3C)C2)cc1C` (stereo not drawn), -4% (inactive). In the case of `Cc1cccc2cc(CN(Cc3ccco3)C(=O)Nc3cccc(C#N)c3)c(Cl)nc12` it was 55.3% (active).

Take `C#CC(=O)N(c1ccc(OC)c(OC)c1)C(C(=O)NC1CCCC1)c1cccs1` (stereo not drawn): the inhibition was -0.2% (inactive).

`COc1ccc(N(Cc2cc3cc(OC)ccc3[nH]c2=O)C(=O)c2cccnc2)cc1`: the inhibition is 29.5% (inactive).

With `CCN(CC)CCNC(=O)c1cccc(NC(=O)C(=O)c2ccccc2NC(C)=O)c1`, the inhibition was 3.6% (inactive).

Regarding `Cc1ccc(S(=O)(=O)N/N=C\c2ccc([N+](=O)[O-])o2)cc1`, the inhibition is 13.4% (inactive). For the molecule `Cc1cc2ncn(C3CC(=O)N(C)C3=O)c2cc1C` (stereo not drawn), the inhibition was 10.1% (inactive). In the case of `CCN(CC)c1ccc2cc(C(N)=O)c(=O)oc2c1`, the inhibition is -17.6% (inactive). To `Cc1ccccc1CSc1nc2ccccc2c(=O)[nH]1` belongs -3.5% (inactive); to `CSc1ccc(C(=O)C2CCCN(C(=O)CCc3c(C)nn(C)c3C)C2)cc1` (stereo not drawn), 50.1% (active).

For `Cc1onc(-c2c(Cl)cccc2Cl)c1C(=O)NC(=S)N1CCOCC1`, the inhibition is 11.9% (inactive).

Consider `CC1CCc2sc3ncnc(N4CCN(C)CC4)c3c2C1` (stereo not drawn), for which the inhibition was 12.6% (inactive).

Turning to `COc1ccc(OC)c(S(=O)(=O)N/N=C\c2ccc3c(c2)OCO3)c1`, the inhibition was -26.9% (inactive). Consider `CCC(=O)OCn1nnc2ccccc2c1=O`, for which the inhibition is 7.6% (inactive). In the case of `COc1ccccc1OCC(=O)N1CCCC(Nc2ccc(C)c(C)c2)C1` (stereo not drawn) it was 16.3% (inactive); in that of `N#CC1=C(SCC(=O)Nc2ccc(C(=O)O)cc2)NC(=O)CC1c1ccco1` (stereo not drawn), -4.5% (inactive); in that of `O=C(Nc1ccc2snnc2c1)N1CCCCC1`, 3.3% (inactive). Turning to `c1ccc(-c2noc(-c3ccc4ccccc4c3)n2)nc1`, the inhibition is 45% (inactive). To `CCCc1cc(C(=O)Nc2ccc(C(=O)c3ccc(C)cc3)cc2)n(C)n1` belongs 23.6% (inactive); to `CSc1ccccc1OCc1cc(C(=O)N2CCSCC2)no1`, -40.6% (inactive). In the case of `COc1ccc(C(CNc2ncnc3sc(C)c(C)c23)N(C)C)cc1` (stereo not drawn) it was 69.8% (active); in that of `COc1ccc2cnn(CCOc3ccccc3)c(=O)c2c1OC`, -68.5% (inactive). On to `CCCc1cc(=O)oc2c3c(c(Cl)cc12)OCN(CCCO)C3`, for which the inhibition was -64.8% (inactive).

Consider `Cc1ccc2c(C)c(C(=O)Nc3c(C)n(C)n(-c4ccccc4)c3=O)oc2c1C`, for which the inhibition is 22.4% (inactive).

Take `O=C(O)CCSc1nc2ccccc2s1`: the inhibition was 65.2% (active).

`CCC(=O)N1CCN(c2ccc(NC(=S)NC(=O)COc3ccccc3)cc2)CC1`: the inhibition was 8.2% (inactive). As for `COC(=O)c1sc(N2C(=O)C(O)=C(C(=O)c3ccc(C)o3)C2c2ccco2)nc1C` (stereo not drawn), the inhibition is 39.6% (inactive). To `CCCCc1c(C)nc2ccc(Br)cc2c1SCCC#N` belongs 18% (inactive); to `CCC(=O)Nc1cc2nn(-c3ccccc3)nc2cc1Cl`, -189% (inactive). Take `Cc1ccccc1-n1c(C)cc(/C=N/Nc2ccc([N+](=O)[O-])cn2)c1C`: the inhibition was -29.9% (inactive). In the case of `CCN1CCN(Cc2ccc(NC(=O)c3cc(NC(=O)C(=O)c4c[nH]c5ccccc45)cc(OC)c3)cc2C(F)(F)F)CC1` it was 5.4% (inactive); in that of `Cc1cc(/C=C2\SC(=S)NC2=O)c(C)n1-c1cccc(O)c1`, -226% (inactive). In the case of `Cc1nc(N2CCN(c3ccccn3)CC2)c2c(C)c(C(=O)Nc3ccc(Cl)cc3)sc2n1` it was 15.9% (inactive).

`COc1ccc(Cl)cc1NC(=O)COc1ccc(S(=O)(=O)N2CCOCC2)cc1C`: the inhibition was 11.3% (inactive). In the case of `COc1cc2ncnc(NCc3ccco3)c2cc1OC` it was -78.1% (inactive); in that of `COc1ccc(NC(=O)C23CC4CC(C2)CC(n2cnc(Br)n2)(C4)C3)cc1OC`, -17.8% (inactive). To `COc1cc2ccccc2cc1C(=O)Nc1ccc(NC(=O)c2cccs2)cc1` belongs 60.7% (active); to `O=C(NC1CCCc2ccccc21)c1ccc([N+](=O)[O-])cc1` (stereo not drawn), 1.7% (inactive). To `COC(=O)c1sccc1NC(=O)CSc1ccccc1NS(=O)(=O)c1ccc(Cl)cc1` belongs 28.6% (inactive); to `COC(=O)Cc1ccc(NC(=O)c2ccc(C(C)(C)C)cc2)cc1`, 70.7% (active). In the case of `COc1ccc(C(=O)c2cnc3ccccc3c2-c2ccccc2)cc1`, the inhibition was 29.3% (inactive). As for `CC(=O)N1CCN(c2ccc(NC(=S)NC(=O)COc3ccc(C(C)(C)C)cc3)cc2)CC1`, the inhibition was 68.1% (active). To `O=C(O)CSc1nc2ccccc2s1` belongs 0.2% (inactive) and -11.4% (inactive); to `COCc1cc(=O)[nH]c(Nc2nc3ccc(C)cc3o2)n1`, 62.8% (active).

For `CCOC(=O)c1sc2nc(C)nc(NCc3ccccc3)c2c1C`, the inhibition is 22% (inactive). In the case of `CN1C(=O)C2(C(C#N)=C(N)N(c3cc(Cl)cc(Cl)c3)C3=C2C(=O)CCC3)c2ccccc21` (stereo not drawn) it was 53% (active); in that of `Cc1oc(-c2ccc(Cl)cc2)nc1CS(=O)CC(=O)NCCCN1CCN(Cc2ccccc2)CC1` (stereo not drawn), 61.5% (active).

As to `Cc1ccc(S(=O)(=O)Cc2ccc(C(=O)N3CCN(c4cccc(C)c4C)CC3)o2)cc1`, the inhibition is 13.8% (inactive). Regarding `O=C(Nc1nccs1)c1ccc(N2CCOCC2)c([N+](=O)[O-])c1`, the inhibition was -39.7% (inactive). In the case of `COc1ccc(CCNc2oc(COc3ccc(F)cc3)nc2C#N)cc1` it was -49.7% (inactive); in that of `CC(=O)Oc1cccc(NC(=O)c2ccc3c(c2)C(=O)N(CC(C)C)C3=O)c1`, -7.8% (inactive); in that of `COc1ccc(-c2csc(/C(C#N)=C\c3ccc(OC)c([N+](=O)[O-])c3)n2)cc1`, 25.7% (inactive). With `S=C(NCc1ccccc1)Nc1cccc2ccccc12`, the inhibition was 3.3% (inactive).

With `Cc1cc(C(F)(F)F)nc(CCNCc2c(C(=O)N3CCCC3)nc3ccccn23)n1`, the inhibition is 12.8% (inactive). In the case of `Cc1sc2nc3c(C(=O)N4CCN(c5ccccn5)CC4)cccn3c(=O)c2c1C` it was 3.3% (inactive); in that of `Oc1ccc(-c2nc3ccccc3s2)cc1`, -198% (inactive).

In the case of `O=C(/C=C/c1ccccc1)NC(=S)Nc1ccccc1O`, the inhibition was 0.9% (inactive).

As to `CCN(Cc1ccccc1)C(=O)Cn1c(=O)n(CCC(=O)N2CCCCC2)c(=O)c2sccc21`, the inhibition is 1.5% (inactive). To `CCn1c(SCC(=O)N2CCc3ccccc3C2)nc2sc(C)c(C)c2c1=O` belongs 17.7% (inactive). Turning to `COC(=O)c1c(-c2cccs2)csc1NC(=O)CSc1ncnc2sc(C)c(C)c12`, the inhibition is 51.2% (active). Regarding `O=C(NC1CCCC1)C(NS(=O)(=O)c1cccc2nsnc12)c1ccccc1` (stereo not drawn), the inhibition is 15.9% (inactive). In the case of `COc1ccc(C(C)(C)C)cc1S(=O)(=O)n1ccnc1C`, the inhibition is 9% (inactive). In the case of `C[C@]12CCC3C(CC[C@H]4CC(O)CC[C@]34C)C1CC/C2=N/NC(=O)c1ccncc1` (stereo partly drawn) it was -5.7% (inactive); in that of `O=C(COC(=O)c1ccccc1O)Nc1cccc(S(=O)(=O)NC2=NCCCCC2)c1`, 14.9% (inactive).

As for `Cc1nnc(SCc2nnc(-c3ccc(Cl)cc3)o2)n1-c1ccccc1`, the inhibition was -2.6% (inactive). As for `Cc1ccc2[nH]cc(/C=C/c3cc[n+](C)cc3)c2c1`, the inhibition is 48% (inactive).

Consider `O=C(O)c1ccc2c(c1)CCC2`, for which the inhibition is 25.5% (inactive).

Regarding `O=C(Cc1ccc([N+](=O)[O-])cc1)N/N=C/c1ccc([N+](=O)[O-])o1`, the inhibition is 33.1% (inactive).

Turning to `COc1ccc(/C(O)=C/c2nc3ccccc3n(-c3ccccc3)c2=O)cc1`, the inhibition is 24.8% (inactive).

For `CC(=O)NNC(=S)NC(=O)c1cccc([N+](=O)[O-])c1`, the inhibition is 14.7% (inactive). `CC(OC(=O)C1CCN(S(=O)(=O)c2ccc(Cl)cc2)CC1)C(=O)N1CCc2ccccc21` (stereo not drawn): the inhibition was -4.3% (inactive). To `COc1ccc(/C=C2\SC(=S)N(CCC(=O)NC3C=CS(=O)(=O)C3)C2=O)cc1` (stereo not drawn) belongs 11.8% (inactive).
